# Test results taken from the supplement of paper PMC10849652.
# About 8,800 targets were measured; listed, in parts, are those with a hit and a random draw of the rest. About 0.5% of all pairs of compound and target were hits. A number with no mark means an inactive call.
# Legend:
# Test in all cases: log2 fold change, soluble protein after heating vs DMSO (PISA); higher = thermal stabilisation; K562 lysate, 10 uM; active = over 0.2 and 3.5 SD of the protein, either way, in both replicates (recomputed)
# [1] = compound: Cc1cn(-c2cc(NC(=O)c3ccc(C)c(Nc4nccc(-c5cccnc5)n4)c3)cc(C(F)(F)F)c2)cn1 [nilotinib]
# Method in brief: (§1)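 A 30 min treatment with 10 μM compound was applied to crude K562 extract at 1 mg/mL protein in PBS pH 7.4 with 1 mM MgCl2. Heating for 3 min spanned 48°C-58°C, after which aliquots were pooled, adjusted to 0.5% NP-40 at 4°C and spun at 21,000xg for 90 min. TMTpro 16plex LC-MS/MS of the supernatant, with channel sums equalised, gave values recorded as log-two fold change in thermal stability against solvent controls, from duplicates.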
# [2] = compound: Cc1nc(Nc2n[nH]c3c2CN(C(=O)N[C@H](CN(C)C)c2ccccc2)C3(C)C)c2sccc2n1
# Method in brief: as §1
# [3] = compound: Cc1nc(Nc2ncc(C(=O)Nc3c(C)cccc3Cl)s2)cc(N2CCN(CCO)CC2)n1 [dasatinib]
# Method in brief: as §1
# [4] = compound: Cc1ncc(-c2ccnc(Nc3ccc(S(C)(=O)=O)cc3)n2)n1C(C)C
# Method in brief: as §1
# [5] = compound: Cn1cc(-c2ccc3c(c2)CCN3C(=O)Cc2cccc(C(F)(F)F)c2)c2c(N)ncnc21
# Method in brief: as §1
# [6] = compound: Cn1cc(CNCC2CCN(c3ncc(C(=O)NO)cn3)CC2)c2ccccc21 [quisinostat]
# Method in brief: as §1
# [7] = compound: Cn1cncc1[C@@](N)(c1ccc(Cl)cc1)c1ccc2c(c1)c(-c1cccc(Cl)c1)cc(=O)n2C [tipifarnib]
# Method in brief: as §1
# [8] = compound: NC(=O)Nc1cc(-c2cccc(F)c2)sc1C(=O)N[C@H]1CCCNC1
# Method in brief: as §1
# [9] = compound: NC(=O)c1cnc(N[C@@H]2CCCC[C@@H]2N)nc1Nc1cccc(-n2nccn2)c1
# Method in brief: as §1
# [10] = compound: NC1(c2ccc(-c3nc4ccn5c(=O)[nH]nc5c4cc3-c3ccccc3)cc2)CCC1
# Method in brief: as §1
# Chain of UniProt P11413 (P11413 whole entry, looked up): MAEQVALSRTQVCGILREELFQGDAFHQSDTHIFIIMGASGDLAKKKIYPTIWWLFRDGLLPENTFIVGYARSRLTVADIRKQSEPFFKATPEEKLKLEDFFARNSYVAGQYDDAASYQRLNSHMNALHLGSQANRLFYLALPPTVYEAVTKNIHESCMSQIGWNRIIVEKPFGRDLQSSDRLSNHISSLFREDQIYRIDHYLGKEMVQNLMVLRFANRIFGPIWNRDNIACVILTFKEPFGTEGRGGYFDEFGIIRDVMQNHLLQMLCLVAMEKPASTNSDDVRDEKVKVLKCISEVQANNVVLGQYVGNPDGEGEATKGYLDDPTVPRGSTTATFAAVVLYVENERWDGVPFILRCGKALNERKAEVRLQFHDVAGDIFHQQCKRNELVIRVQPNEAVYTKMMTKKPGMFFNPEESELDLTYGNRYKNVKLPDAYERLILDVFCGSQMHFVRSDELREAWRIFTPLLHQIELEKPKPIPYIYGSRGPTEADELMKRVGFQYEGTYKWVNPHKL
# Chain of UniProt O14772 (O14772 whole entry, looked up): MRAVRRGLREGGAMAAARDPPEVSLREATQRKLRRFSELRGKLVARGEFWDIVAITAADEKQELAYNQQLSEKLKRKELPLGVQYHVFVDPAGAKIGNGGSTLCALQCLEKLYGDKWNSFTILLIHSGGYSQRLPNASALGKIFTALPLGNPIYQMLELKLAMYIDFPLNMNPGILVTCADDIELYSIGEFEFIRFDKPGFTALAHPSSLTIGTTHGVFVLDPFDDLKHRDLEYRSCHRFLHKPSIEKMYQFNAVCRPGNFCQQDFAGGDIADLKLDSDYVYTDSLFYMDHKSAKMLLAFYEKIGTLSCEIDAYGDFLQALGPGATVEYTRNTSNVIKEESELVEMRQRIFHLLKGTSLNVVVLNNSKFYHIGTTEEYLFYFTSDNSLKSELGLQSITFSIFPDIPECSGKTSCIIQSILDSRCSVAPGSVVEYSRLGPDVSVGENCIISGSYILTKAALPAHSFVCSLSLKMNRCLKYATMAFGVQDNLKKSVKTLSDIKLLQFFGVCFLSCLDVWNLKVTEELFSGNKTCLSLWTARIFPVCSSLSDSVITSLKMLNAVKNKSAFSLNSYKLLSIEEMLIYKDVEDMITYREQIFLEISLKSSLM
# Chain of UniProt Q9HCG7 (Q9HCG7 whole entry, looked up): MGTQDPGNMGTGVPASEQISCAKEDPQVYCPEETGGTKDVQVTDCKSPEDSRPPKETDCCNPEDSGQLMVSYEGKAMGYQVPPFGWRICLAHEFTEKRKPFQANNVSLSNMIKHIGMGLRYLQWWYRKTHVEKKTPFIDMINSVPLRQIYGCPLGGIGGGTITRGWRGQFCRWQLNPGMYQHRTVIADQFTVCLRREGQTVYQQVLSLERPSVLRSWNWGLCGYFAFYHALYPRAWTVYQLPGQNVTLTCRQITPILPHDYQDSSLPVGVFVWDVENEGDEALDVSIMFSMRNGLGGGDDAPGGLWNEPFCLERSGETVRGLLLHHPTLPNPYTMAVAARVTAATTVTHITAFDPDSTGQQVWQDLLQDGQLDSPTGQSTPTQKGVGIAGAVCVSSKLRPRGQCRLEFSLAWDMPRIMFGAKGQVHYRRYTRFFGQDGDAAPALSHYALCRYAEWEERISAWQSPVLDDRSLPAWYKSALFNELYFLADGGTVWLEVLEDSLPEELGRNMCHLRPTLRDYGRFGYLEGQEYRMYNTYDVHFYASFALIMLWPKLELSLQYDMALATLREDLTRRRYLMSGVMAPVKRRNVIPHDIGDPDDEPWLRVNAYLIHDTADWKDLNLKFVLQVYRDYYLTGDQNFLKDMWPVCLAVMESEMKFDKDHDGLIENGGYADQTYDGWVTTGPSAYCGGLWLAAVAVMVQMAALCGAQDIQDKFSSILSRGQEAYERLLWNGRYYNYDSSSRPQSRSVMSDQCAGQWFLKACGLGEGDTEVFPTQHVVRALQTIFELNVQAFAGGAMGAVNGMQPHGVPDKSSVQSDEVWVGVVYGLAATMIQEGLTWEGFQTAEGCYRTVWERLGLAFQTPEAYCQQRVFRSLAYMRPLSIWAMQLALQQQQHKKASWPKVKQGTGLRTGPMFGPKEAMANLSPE
# Chain of UniProt Q9NWS6 (Q9NWS6 whole entry, looked up): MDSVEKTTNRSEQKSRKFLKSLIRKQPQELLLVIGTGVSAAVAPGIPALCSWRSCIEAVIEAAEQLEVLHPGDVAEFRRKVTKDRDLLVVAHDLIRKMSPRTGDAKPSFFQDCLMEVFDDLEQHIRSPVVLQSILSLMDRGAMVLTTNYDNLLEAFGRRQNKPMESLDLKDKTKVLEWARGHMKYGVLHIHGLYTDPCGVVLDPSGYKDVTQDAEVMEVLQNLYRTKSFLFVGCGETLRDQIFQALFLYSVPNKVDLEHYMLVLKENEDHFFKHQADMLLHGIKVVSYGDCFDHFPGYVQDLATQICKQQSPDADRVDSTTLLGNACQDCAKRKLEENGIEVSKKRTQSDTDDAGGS
# Chain of UniProt P51114 (P51114 whole entry, looked up): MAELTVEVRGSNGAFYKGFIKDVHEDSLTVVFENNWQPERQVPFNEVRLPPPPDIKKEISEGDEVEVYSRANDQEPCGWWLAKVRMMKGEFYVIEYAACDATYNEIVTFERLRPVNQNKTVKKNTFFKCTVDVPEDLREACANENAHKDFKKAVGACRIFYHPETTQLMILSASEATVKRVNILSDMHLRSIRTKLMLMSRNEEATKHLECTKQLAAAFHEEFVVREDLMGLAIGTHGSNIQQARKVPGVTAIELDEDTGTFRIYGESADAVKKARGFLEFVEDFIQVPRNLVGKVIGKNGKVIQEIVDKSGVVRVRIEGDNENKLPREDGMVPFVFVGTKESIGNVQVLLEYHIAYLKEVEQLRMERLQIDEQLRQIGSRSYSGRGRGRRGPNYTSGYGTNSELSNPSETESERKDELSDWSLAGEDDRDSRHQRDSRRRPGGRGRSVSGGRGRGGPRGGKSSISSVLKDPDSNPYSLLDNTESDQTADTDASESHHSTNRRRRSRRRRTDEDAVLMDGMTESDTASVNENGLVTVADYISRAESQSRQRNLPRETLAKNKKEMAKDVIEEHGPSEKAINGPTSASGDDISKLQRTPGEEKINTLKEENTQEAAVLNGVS
# Chain of UniProt Q9Y285 (Q9Y285 whole entry, looked up): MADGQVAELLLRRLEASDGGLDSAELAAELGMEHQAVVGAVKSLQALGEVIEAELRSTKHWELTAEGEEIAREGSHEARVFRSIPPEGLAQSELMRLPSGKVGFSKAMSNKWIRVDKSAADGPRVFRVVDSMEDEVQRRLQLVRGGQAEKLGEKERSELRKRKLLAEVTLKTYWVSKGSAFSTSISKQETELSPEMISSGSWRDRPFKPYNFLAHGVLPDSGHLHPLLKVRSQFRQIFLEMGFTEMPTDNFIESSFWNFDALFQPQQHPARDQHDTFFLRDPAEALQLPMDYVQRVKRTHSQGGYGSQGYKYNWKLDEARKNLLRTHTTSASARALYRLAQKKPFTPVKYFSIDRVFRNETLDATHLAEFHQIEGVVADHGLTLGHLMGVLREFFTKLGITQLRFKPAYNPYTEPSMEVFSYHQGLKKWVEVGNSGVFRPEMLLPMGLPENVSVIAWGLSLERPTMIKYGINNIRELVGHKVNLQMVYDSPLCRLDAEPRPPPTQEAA
# Chain of UniProt P23919 (P23919 whole entry, looked up): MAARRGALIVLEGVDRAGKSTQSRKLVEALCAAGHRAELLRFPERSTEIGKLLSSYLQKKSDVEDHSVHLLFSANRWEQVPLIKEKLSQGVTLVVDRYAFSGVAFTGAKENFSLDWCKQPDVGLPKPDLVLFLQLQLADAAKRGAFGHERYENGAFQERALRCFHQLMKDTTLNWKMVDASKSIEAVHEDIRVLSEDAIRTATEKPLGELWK
# Chain of UniProt Q9UI10 (Q9UI10 whole entry, looked up): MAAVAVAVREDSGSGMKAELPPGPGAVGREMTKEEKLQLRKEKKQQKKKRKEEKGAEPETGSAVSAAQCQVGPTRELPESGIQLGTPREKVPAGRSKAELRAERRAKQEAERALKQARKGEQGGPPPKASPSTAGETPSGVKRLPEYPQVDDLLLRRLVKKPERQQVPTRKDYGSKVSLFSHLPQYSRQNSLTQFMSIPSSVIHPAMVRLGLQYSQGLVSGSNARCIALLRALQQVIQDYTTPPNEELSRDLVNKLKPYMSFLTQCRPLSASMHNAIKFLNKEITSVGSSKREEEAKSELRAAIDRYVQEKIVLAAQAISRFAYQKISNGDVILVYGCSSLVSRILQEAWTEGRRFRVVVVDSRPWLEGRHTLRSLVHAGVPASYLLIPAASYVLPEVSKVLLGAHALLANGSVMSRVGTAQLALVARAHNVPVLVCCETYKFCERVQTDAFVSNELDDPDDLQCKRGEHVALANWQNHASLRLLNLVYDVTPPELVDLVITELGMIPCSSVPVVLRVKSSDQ
# Chain of UniProt Q9UET6 (Q9UET6 whole entry, looked up): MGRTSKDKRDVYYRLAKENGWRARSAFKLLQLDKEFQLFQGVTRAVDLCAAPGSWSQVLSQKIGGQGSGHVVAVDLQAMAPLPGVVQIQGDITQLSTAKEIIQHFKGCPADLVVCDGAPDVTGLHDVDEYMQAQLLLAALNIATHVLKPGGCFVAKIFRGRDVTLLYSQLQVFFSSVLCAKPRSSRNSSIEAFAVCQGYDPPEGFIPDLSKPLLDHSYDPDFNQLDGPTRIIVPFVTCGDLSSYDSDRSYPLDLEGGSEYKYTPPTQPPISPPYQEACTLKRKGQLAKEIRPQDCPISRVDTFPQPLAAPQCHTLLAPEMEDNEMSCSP
# Chain of UniProt Q9BPY3 (Q9BPY3 whole entry, looked up): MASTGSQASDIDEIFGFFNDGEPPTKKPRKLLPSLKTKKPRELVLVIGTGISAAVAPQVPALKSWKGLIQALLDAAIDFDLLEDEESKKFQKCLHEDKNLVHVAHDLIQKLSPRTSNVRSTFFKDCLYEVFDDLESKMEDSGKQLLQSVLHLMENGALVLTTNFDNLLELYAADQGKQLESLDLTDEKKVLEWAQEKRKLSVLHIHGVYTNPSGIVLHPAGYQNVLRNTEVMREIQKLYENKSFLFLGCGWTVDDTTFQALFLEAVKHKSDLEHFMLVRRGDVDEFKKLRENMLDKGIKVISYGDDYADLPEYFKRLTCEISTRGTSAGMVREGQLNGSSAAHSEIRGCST
Target,log2 fold change [1],log2 fold change [2],log2 fold change [3],log2 fold change [4],log2 fold change [5],log2 fold change [6],log2 fold change [7],log2 fold change [8],log2 fold change [9],log2 fold change [10]
DTYMK (UniProt P23919),-0.003,0.002,-0.072,-0.007,-0.025,-0.009,0.017,0.045,-0.024,-0.007
FXR1 (UniProt P51114),-0.139,0.031,0.028,-0.011,0.018,-0.057,-0.005,0.024,-0.001,-0.047
GATAD2A isoform 3 (UniProt Q86YP4),0.041,0.001,0.006,-0.009,0.001,-0.074,-0.009,0.032,0.002,-0.024
GBA2 (UniProt Q9HCG7),-0.063,0.114,0.059,-0.079,0.034,-0.101,-0.213,0.023,0.058,-0.074
FPGT (UniProt O14772),-0.006,-0.004,-0.057,0.029,-0.014,-0.105,-0.036,0.046,0.035,-0.03
ERCC4 (UniProt Q92889),-0.047,-0.002,0.01,-0.05,0.033,-0.105,-0.007,0.041,0.027,-0.004
FAM76B (UniProt Q5HYJ3),-0.044,0.019,0.093,-0.004,0.005,-0.028,-0.019,-0.032,-0.026,-0.07
EWSR1 isoform 5 (UniProt Q01844),-0.766 (active),0.019,0.004,0.036,-0.049,-0.025,0.082,0.013,-0.002,0.024
FAM118A (UniProt Q9NWS6),-0.017,-0.03,-0.043,-0.003,-0.082,-0.103,0.016,0.013,0.003,-0.023
EP400 isoform 5 (UniProt Q96L91),-0.05,-0.04,0.001,-0.025,-0.005,-0.014,0.04,0.012,0.019,-0.003
EPN2 (UniProt O95208),-0.001,0.01,-0.011,0.017,0.054,-0.016,-0.07,0.021,0.01,-0.016
EXOC5 (UniProt O00471),0.008,-0.025,-0.063,-0.003,0.047,-0.044,0.006,0.014,0.01,0.002
ENO1 isoform 2 (UniProt P06733),0.01,-0.009,0.021,-0.036,-0.012,-0.038,0.035,-0.007,-0.008,0.004
FANCD2 isoform 1 (UniProt Q9BXW9),0.015,-0.002,-0.066,0.048,0,-0.238 (active),-0.037,0.018,0.033,-0.124
FAM118B (UniProt Q9BPY3),-0.018,0.002,-0.039,-0.009,-0.008,-0.06,-0.015,0.021,0.032,-0.007
FTSJ1 (UniProt Q9UET6),-0.013,-0.039,-0.016,-0.007,-0.007,-0.032,-0.054,0.035,-0.001,0.029
EMC7 (UniProt Q9NPA0),0.047,-0.015,-0.022,0.027,0.001,-0.006,-0.014,-0.003,0.014,-0.073
FIG4 (UniProt Q92562),-0.02,0.144,-0.007,0.08,0.145,0.077,-0.038,0.013,-0.066,0.06
"ENO1, A0A2R8YEM5",-0.021,-0.017,-0.013,0.002,-0.021,-0.005,0.053,-0.026,0.002,-0.008
GALK1 isoform 2 (UniProt P51570),0.01,-0.018,-0.024,-0.014,0.03,-0.051,0.002,0.04,-0.033,-0.006
FIBP (UniProt O43427),-0.001,0.036,0.013,-0.024,-0.043,0.019,-0.037,0.024,0,0
EPB41 (UniProt P11171),-0.01,0.024,0,-0.007,0.031,0.039,0.011,0.003,0.012,0.003
G6PD isoform 2 (UniProt P11413),0.013,-0.008,0.01,-0.012,-0.01,-0.021,0.016,0.012,-0.035,0.008
FXR2 (UniProt P51116),-0.066,0.032,-0.027,0.003,0.074,0.025,0.015,-0.034,-0.012,-0.003
EIF2B4 (UniProt Q9UI10),0.053,-0.005,0.014,0.033,-0.022,0.02,0.016,0.022,0.039,-0.021
ESYT2 (UniProt H7BXI1),0.016,-0.017,-0.01,0.037,0.02,0.027,0.009,-0.015,-0.031,-0.051
ELAVL4 (UniProt P26378),-0.07,-0.062,0.006,0.092,0.039,-0.07,-0.06,0.07,0.01,0.024
FARSA (UniProt Q9Y285),-0.006,0.017,-0.03,-0.003,0.001,-0.037,0.003,0.009,-0.015,-0.056
EIF3I (UniProt Q13347),0.022,-0.004,-0.018,0.013,0.044,-0.009,0.018,0.036,0,-0.013
DST (UniProt Q03001),-0.002,-0.035,-0.023,0.045,-0.06,-0.118,0.069,0.022,0.027,-0.107
